Reference: PubChem BioAssay (NCATS)
Where “and” joins values, the source holds several entries; their conditions need not be identical. Identical values can stand only once. Calls of active or inactive are those of the source. Entries that show only a call come without a potency. Unless noted, the call rests on the fitted dose curve; in most records, active means well fitted curve in the direction sought with a large enough effect; inconclusive means small, poorly fitted or top-dose-only effect, or another doubt; inactive means no such curve, though single readings can be large; an effect the other way counts as inactive or inconclusive.

Legend:
[1] = molecular target: Galactokinase (Homo sapiens) (UniProt P51570); test: qHTS Validation Assay for Inhibitors of Human Galactokinase (GALK) (AID 493189)
Procedure, shortened: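 Luminescence from leftover ATP (Kinase-Glo Plus, 10 min) served as read-out after a 1 h room-temperature reaction of 5 nM GALK, 100 uM galactose and 35 uM ATP at pH8.0.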

[2] = Validation screen for small molecules that induce DNA re-replication in SW480 colon adenocarcinoma cells (AID 504364)
Procedure, shortened: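 Cells are treated 48 hr with test compound, stained 40 min with Hoechst at 37 C, and scanned for nuclear fluorescence; compounds inducing re-replication increase nuclei with elevated intensity.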

[3] = molecular target: Peptidyl-prolyl cis-trans isomerase NIMA-interacting 1 (Homo sapiens) (UniProt Q13526); test: qHTS Validation Assay to Find Inhibitors of Pin1 (AID 504536; active means well fitted inhibition curve with a large enough effect in the polarisation, with a control signal flat, not every such curve was filed as active; inconclusive means small, poorly fitted or top-dose-only effect, or effect the other way; the % refers to the polarisation)
Chain of Peptidyl-prolyl cis-trans isomerase NIMA-interacting 1 (Homo sapiens) (Q13526 whole entry, looked up): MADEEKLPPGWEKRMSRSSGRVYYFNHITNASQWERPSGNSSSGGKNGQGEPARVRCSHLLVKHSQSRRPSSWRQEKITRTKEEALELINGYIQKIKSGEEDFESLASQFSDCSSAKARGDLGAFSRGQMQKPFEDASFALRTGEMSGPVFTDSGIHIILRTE
Procedure, shortened: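 Fluorescence polarization competition: compounds (titration) displace HiFluor-488-labeled Pin1-1b peptide from Pin1 (0.3 uM final) in pH 7.5 HEPES buffer with DTT, 10 min at room temperature; %Activity normalized to no-enzyme wells, curves fitted.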

[4] = molecular target: Phosphoglycerate kinase, glycosomal (Trypanosoma brucei brucei) (UniProt P07378); test: qHTS Validation Assay to Find Inhibitors of Phosphoglycerate Kinase (AID 504547)
Procedure, shortened: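 Substrate/PGK mix plus compound; reaction started with GAPDH (100nM final) to form 1,3-BPG; 60 min RT; Kinase-Glo Plus 10 min; luminescence. TEA 100mM pH 7.6, MgCl2 5mM, Tween-20 0.01%.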

[5] = molecular target: phosphoglycerate mutase (Leishmania major) (UniProt Q4Q090); test: qHTS Validation Assay to Find Inhibitors of Phosphoglycerate Mutase (AID 504548); further: series mostly up to about 58 µM
Chain of phosphoglycerate mutase (Leishmania major) (Q4Q090 1-553): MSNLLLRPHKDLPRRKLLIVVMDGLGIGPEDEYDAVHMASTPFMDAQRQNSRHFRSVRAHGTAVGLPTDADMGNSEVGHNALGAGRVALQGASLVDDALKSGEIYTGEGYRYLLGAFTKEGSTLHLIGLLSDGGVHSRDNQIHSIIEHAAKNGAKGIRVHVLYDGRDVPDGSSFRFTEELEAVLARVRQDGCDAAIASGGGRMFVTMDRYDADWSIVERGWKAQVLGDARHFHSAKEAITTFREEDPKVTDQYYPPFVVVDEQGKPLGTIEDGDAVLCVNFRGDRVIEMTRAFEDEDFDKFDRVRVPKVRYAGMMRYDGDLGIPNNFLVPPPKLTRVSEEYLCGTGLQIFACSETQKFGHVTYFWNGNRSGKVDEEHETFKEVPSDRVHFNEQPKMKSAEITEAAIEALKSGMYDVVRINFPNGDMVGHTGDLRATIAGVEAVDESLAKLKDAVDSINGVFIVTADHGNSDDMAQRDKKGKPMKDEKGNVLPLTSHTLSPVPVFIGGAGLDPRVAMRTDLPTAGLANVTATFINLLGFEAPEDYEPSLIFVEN
Procedure, shortened: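 Luminescent end-point read-out via Kinase-GloPlus after a 10-minute development. Reaction: 1.25nM Leishmania major PGAM with substrate and compound, 45 minutes at room temperature in TEA buffer (pH 7.6) with MgCl2 and Tween-20.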

[6] = molecular target: Ubiquitin carboxyl-terminal hydrolase 1 (Homo sapiens) (UniProt O94782); test: Inhibitors of USP1/UAF1: Pilot qHTS (AID 504865);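 further: rhodamine fluorescence freed from ubiquitin-rhodamine substrate followed over time; top concentration of the series differs between compounds; nearly all actives have a fitted effect of over 35% in size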
Chain of Ubiquitin carboxyl-terminal hydrolase 1 (Homo sapiens) (O94782 whole entry, looked up): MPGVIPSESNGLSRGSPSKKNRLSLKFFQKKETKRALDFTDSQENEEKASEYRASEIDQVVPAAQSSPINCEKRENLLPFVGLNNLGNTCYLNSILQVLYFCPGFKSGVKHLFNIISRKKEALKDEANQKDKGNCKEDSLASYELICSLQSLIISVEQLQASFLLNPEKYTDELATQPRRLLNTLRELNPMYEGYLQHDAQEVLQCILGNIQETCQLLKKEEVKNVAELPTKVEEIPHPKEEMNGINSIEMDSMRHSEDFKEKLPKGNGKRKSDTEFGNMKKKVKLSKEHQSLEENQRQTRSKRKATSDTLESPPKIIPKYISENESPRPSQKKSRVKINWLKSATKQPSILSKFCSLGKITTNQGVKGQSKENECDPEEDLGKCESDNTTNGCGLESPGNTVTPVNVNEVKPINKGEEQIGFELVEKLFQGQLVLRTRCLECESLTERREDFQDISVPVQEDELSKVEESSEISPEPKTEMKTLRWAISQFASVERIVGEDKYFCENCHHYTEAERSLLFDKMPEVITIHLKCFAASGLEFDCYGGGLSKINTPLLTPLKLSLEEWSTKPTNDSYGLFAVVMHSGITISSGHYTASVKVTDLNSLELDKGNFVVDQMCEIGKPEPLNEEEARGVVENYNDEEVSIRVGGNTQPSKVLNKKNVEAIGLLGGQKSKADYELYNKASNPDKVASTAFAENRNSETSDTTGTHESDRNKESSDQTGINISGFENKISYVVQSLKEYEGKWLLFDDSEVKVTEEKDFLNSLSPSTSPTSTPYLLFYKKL
Procedure, shortened: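 1nM USP1/UAF1 + cpd, 15 min RT; start w/ Ub-Rho 150nM final; kinetic FL 480/540 nm, 6 reads q60 s. Buffer 50mM HEPES pH 7.8, 0.5mM EDTA, 1mM TCEP, 0.01% Tween-20, 0.1 mg/ml BSA.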

[7] = qHTS for Inhibitors of ATXN expression: Validation (AID 588378); further: nearly all actives have a fitted effect of over 75% in size; further: potency means the concentration at half of the fitted maximal effect
Procedure, shortened: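 Cells: HEK293-ATXN2-FFLuc, phenol-red free DMEM, 2 h attachment. Compound pin-transfer, 24 h, 37 degrees C, 5% CO2. CellTiter-Fluor 30 min, Ex405/Em525; Bright-Glo 5 min, luminescence 2 s exposure.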

[8] = molecular target: Estrogen receptor (Homo sapiens) (UniProt P03372); test: qHTS assay for small molecule agonists of estrogen receptor alpha signaling (AID 588514; calls by dose curve; further: nearly all actives have a fitted effect of over 70% in size)
Chain of Estrogen receptor (Homo sapiens) (P03372 whole entry, looked up): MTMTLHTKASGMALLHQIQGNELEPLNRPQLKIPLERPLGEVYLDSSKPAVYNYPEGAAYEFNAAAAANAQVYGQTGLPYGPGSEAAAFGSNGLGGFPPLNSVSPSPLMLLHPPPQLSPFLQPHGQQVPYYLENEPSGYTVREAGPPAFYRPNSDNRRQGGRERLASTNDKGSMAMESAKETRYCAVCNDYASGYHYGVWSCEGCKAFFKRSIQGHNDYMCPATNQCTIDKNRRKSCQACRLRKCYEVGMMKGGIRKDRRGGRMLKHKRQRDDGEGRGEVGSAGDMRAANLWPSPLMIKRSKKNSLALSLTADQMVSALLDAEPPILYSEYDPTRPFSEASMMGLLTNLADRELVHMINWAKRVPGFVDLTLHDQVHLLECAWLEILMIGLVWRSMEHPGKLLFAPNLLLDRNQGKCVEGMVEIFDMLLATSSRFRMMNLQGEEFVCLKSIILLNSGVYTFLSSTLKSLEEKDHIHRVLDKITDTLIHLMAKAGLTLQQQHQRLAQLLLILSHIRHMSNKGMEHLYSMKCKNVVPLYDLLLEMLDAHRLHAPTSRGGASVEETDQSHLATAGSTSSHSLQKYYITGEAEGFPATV
Procedure, shortened: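 Reporter-gene assay. […] controls beta-lactamase in HEK 293 GripTite cells; after 18 hrs with compound, CCF4 substrate is added for 2 hrs and fluorescence is read.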

[9] = molecular target: Androgen receptor (Homo sapiens) (UniProt P10275); test: qHTS assay for small molecule agonists of androgen receptor signaling (AID 588515; active means well fitted curve in the direction sought with a large enough effect in the signal ratio, with a control signal flat; inconclusive means small, poorly fitted or top-dose-only effect, or effect the other way, or a change in a side signal; inactive means no such curve, though single readings can be large or run the other way; the % refers to the signal ratio); settings: AR-UAS-bla HEK293, beta-lactamase ratio, agonist 16 h; stronger effect = higher value
Chain of Androgen receptor (Homo sapiens) (P10275 whole entry, looked up): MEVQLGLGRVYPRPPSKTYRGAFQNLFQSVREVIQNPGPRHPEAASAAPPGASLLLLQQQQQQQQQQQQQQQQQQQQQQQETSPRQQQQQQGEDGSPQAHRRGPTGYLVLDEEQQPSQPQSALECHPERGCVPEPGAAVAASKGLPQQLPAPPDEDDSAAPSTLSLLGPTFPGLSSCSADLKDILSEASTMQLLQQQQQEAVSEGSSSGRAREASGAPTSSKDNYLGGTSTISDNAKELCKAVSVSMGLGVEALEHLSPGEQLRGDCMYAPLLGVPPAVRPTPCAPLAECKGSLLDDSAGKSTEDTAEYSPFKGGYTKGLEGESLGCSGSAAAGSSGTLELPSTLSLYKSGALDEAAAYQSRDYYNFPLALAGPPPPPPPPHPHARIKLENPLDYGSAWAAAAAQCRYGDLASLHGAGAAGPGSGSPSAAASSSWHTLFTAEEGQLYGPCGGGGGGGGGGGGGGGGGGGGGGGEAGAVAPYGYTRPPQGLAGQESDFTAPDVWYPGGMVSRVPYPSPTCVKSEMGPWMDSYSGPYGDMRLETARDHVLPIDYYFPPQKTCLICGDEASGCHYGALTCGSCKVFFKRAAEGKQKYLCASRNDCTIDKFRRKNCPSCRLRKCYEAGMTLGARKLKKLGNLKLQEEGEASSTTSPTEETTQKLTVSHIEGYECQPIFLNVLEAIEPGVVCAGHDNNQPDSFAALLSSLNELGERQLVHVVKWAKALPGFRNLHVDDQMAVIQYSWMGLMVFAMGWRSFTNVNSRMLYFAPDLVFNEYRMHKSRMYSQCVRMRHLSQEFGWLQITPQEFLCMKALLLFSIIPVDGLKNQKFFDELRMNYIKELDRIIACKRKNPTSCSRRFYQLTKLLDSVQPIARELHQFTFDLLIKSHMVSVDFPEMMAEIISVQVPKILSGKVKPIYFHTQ
Procedure, shortened: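 EC50 and efficacy came from Hill fits of titrations (up to 92 uM) normalized to 30 nM R1881 as 100% and DMSO as 0%. Compound exposure was 16 h at 37 C on AR-UAS-bla HEK293 cells, with a 405/460/530 nm CCF4 fluorescence read.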

[10] = molecular target: Androgen receptor (Homo sapiens) (UniProt P10275); test: qHTS assay for small molecule antagonists of androgen receptor signaling (AID 588516; active means well fitted curve in the direction sought with a large enough effect in the signal ratio, with a control signal flat, not every such curve was filed as active; inconclusive means small, poorly fitted or top-dose-only effect, or effect the other way, or a change in a side signal; inactive means no such curve, though single readings can be large or run the other way; the % refers to the signal ratio)
Procedure, shortened: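 HEK293 AR-UAS-bla cells, 10% dialyzed FBS medium; cpd titration + R1881 10 nM final, 16 h 37 C; CCF4 2 h RT; FRET ratio; IC50/efficacy via Hill fit.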

[11] = molecular target: Bile acid receptor (Homo sapiens) (UniProt Q96RI1); test: qHTS assay for small molecule antagonists of farnesoid X receptor signaling (AID 588526; calls by dose curve)
Chain of Bile acid receptor (Homo sapiens) (Q96RI1 whole entry, looked up): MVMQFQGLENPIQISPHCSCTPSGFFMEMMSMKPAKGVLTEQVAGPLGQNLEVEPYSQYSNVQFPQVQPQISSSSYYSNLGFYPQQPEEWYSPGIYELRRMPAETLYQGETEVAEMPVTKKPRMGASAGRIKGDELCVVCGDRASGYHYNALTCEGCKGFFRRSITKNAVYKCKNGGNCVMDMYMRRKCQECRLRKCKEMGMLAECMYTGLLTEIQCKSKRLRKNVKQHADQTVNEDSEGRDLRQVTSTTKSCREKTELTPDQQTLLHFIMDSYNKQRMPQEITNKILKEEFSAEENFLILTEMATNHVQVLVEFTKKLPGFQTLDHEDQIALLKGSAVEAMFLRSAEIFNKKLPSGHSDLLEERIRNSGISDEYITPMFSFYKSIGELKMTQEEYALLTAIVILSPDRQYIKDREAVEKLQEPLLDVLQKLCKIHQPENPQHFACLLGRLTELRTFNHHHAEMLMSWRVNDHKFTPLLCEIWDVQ
Procedure, shortened: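 Concentration-response titrations were fitted to the Hill equation for half-maximal inhibition and maximal response, with data normalised to 50 uM chenodeoxycholic acid and DMSO control wells. Cells: FXR-UAS-bla HEK293T, dialyzed FBS.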

[12] = molecular target: Glucocorticoid receptor (Homo sapiens) (UniProt P04150); test: qHTS assay for small molecule agonists of glucocorticoid receptor signaling (AID 588532; active means well fitted curve in the direction sought with a large enough effect in the signal ratio, with a control signal flat; inconclusive means small, poorly fitted or top-dose-only effect, or a change in a side signal; inactive means no such curve, though single readings can be large or run the other way; the % refers to the signal ratio); settings: HeLa MMTV-bla, beta-lactamase ratio, agonist, 18 h; stronger effect = higher value; percent of dexamethasone control, DMSO zero
Chain of Glucocorticoid receptor (Homo sapiens) (P04150 whole entry, looked up): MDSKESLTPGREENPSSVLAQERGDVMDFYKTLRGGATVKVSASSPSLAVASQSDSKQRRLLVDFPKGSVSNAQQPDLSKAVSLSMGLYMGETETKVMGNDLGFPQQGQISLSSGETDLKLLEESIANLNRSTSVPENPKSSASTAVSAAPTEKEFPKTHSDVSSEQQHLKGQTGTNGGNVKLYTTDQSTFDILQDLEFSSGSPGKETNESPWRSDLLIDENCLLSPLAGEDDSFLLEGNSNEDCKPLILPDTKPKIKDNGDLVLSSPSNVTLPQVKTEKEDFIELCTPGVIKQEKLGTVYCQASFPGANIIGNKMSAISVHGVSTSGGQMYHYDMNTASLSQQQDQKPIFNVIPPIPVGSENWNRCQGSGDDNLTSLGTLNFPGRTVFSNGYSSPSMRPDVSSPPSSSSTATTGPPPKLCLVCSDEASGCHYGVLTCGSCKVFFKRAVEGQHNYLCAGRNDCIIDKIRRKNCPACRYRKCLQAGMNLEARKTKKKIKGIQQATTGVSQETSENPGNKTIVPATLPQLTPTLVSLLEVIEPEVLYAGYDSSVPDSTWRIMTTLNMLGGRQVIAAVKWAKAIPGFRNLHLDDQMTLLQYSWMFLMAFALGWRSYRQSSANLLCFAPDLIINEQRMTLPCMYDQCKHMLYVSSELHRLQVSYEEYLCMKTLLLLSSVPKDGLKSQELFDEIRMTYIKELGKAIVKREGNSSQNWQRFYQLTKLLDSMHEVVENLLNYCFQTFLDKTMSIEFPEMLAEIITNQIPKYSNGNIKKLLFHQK
Procedure, shortened: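 Stimulation of a glucocorticoid response element-driven beta-lactamase gene was measured in HeLa cells. Responses were scaled between DMSO basal and 0.1 uM dexamethasone, then fitted for half-maximal stimulation.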

[13] = qHTS assay for small molecule antagonists of peroxisome proliferator-activated receptor delta signaling (AID 588535; active means well fitted inhibition curve with a large enough effect in the signal ratio, with a control signal flat, not every such curve was filed as active; inconclusive means small, poorly fitted or top-dose-only effect, or effect the other way, or a change in a side signal; inactive means no such curve, though single readings can be large or run the other way; the % refers to the signal ratio;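 on max response: cells co-treated with a PPAR-delta agonist as stimulator during compound exposure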); settings: HEK293T PPARd-UAS-bla, beta-lactamase FRET ratio, 18 h; 460 nm channel
Procedure, shortened: (§1)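 GeneBLAzer PPAR-delta-UAS-bla HEK293T cells in medium with 2% charcoal/dextran FBS were preincubated 5 hrs at 37 C, then given compounds, incubated 18 hrs at 37 C, and read by CCF4 beta-lactamase fluorescence; IC50 from Hill fits.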

[14] = molecular target: Peroxisome proliferator-activated receptor delta (Homo sapiens) (UniProt Q03181); test: as above
Procedure, shortened: as §1

[15] = molecular target: Vitamin D3 receptor (Homo sapiens) (UniProt P11473); test: qHTS assay for small molecule antagonists of vitamin D receptor signaling (AID 588541; calls by dose curve;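 further: receptor activated by calcitriol during compound treatment; series mostly up to about 77 µM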)
Chain of Vitamin D3 receptor (Homo sapiens) (P11473 whole entry, looked up): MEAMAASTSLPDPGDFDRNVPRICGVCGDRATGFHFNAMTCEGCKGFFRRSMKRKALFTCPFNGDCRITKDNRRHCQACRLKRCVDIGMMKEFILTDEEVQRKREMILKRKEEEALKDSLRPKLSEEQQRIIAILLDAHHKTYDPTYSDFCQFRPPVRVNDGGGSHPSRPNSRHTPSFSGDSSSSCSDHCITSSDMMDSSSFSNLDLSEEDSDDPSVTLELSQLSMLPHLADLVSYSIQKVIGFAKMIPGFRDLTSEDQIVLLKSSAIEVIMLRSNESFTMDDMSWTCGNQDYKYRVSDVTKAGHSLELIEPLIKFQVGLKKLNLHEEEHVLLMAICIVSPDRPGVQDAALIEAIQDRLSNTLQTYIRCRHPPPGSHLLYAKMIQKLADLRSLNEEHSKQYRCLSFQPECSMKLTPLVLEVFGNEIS
Procedure, shortened: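 VDR-UAS-bla HEK293T cells (2000/well, 2% charcoal-stripped FBS) were treated with titrated compounds plus 1-alpha,25-dihydroxyvitamin D3 (50 nM or 3 nM final) for 16 h at 37 C. CCF4 beta-lactamase fluorescence was read; Hill fits gave IC50.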

[16] = qHTS for Inhibitors of ATXN expression: Validation of Cytotoxic Assay (AID 588349);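 further: cells exposed to compound for 72 hr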; further: potency means the concentration at half of the fitted maximal effect
Procedure, shortened: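 HEK293, compound dose series, 72 hr / 37 degrees C; viability via CellTiter Glo (intracellular ATP).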

[17] = molecular target: DNA dC->dU-editing enzyme APOBEC-3G (Homo sapiens) (UniProt Q9HC16); test: qHTS for inhibitors of Vif-A3G interactions: Validation (AID 588379)
Procedure, shortened: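 HeLa cells stably expressing Vif and A3G-eYFP, 700 cells/well, incubated overnight at 37 deg C, then exposed to compound overnight at 37 deg C. Inhibition of Vif-mediated degradation read as increased yellow fluorescence (Ex 488/Em 500-530) by laser-scanning cytometry.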

[18] = molecular target: Peroxisome proliferator-activated receptor gamma (Homo sapiens) (UniProt P37231); test: qHTS assay for small molecule antagonists of peroxisome proliferator-activated receptor gamma signaling (AID 588537; active means well fitted inhibition curve with a large enough effect in the signal ratio, with a control signal flat, not every such curve was filed as active; inconclusive means small, poorly fitted or top-dose-only effect, or effect the other way, or a change in a side signal; the % refers to the signal ratio; further: potency means the concentration at half of the fitted maximal effect)
Procedure, shortened: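 PPAR-gamma-UAS-bla HEK293 cells (3000/well, 1% charcoal/dextran-stripped FBS) were preincubated 6-6.5 h at 37 C, given titrated compounds, then stimulated with 50 nM rosiglitazone for 16 h. Beta-lactamase activity was read with CCF4 dye; IC50 came from Hill fits.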

[19] = molecular target: Estrogen receptor (Homo sapiens) (UniProt P03372); test: qHTS assay for small molecule antagonists of estrogen receptor alpha signaling (AID 588513; active means well fitted curve in the direction sought with a large enough effect in the signal ratio, with a control signal flat, not every such curve was filed as active; inconclusive means small, poorly fitted or top-dose-only effect, or effect the other way, or a change in a side signal; inactive means no such curve, though single readings can be large or run the other way; the % refers to the signal ratio; further: potency means the concentration at half of the fitted maximal effect)
Procedure, shortened: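 Beta-lactamase reporter, antagonist mode, HEK 293 GripTite cells; 0.5nM E2 stimulus, 18 h, 37 C; CCF4 dye 2 h RT; fluorescence. IC50 and efficacy from Hill fits, normalized to E2 and DMSO.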

[20] = molecular target: Peroxisome proliferator-activated receptor gamma (Homo sapiens) (UniProt P37231); test: qHTS assay for small molecule agonists of peroxisome proliferator-activated receptor gamma signaling (AID 588536; active means well fitted curve in the direction sought with a large enough effect in the signal ratio, with a control signal flat, not every such curve was filed as active; inconclusive means small, poorly fitted or top-dose-only effect, or effect the other way, or a change in a side signal; inactive means no such curve, though single readings can be large or run the other way; the % refers to the signal ratio)
Procedure, shortened: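 Test agents, titrated, stimulated HEK293 UAS-bla cells overnight (16 h, 37 C). Substrate CCF4 was then added for two hours at room temperature before fluorescence reading.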

Compound	outcome [1]	outcome [2]	outcome [3]	outcome [4]	outcome [5]	Potency [6]	Potency [7]	outcome [8]	activation [9]	outcome [10]	outcome [11]	activation [12]	max response [13]	outcome [14]	outcome [15]	Potency [16]	outcome [17]	Potency [18]	Potency [19]	outcome [20]
CC(C)OC(=O)C(C)(C)Oc1ccc(C(=O)c2ccc(Cl)cc2)cc1	inactive	inactive	inactive	inactive	inactive	inactive	inactive	inactive	-4% (inactive)	inactive	inactive	0.14% (inactive)	43.3%	inactive	inactive	–	–	–	–	–
COc1cccc(-c2cc(=O)c3ccccc3o2)c1N	inactive	inactive	inactive	inactive	inactive	inactive	inactive	–	–	–	–	–	–	–	–	inactive	inactive	–	–	–
CCN(CC)CCOC(=O)c1ccc(N)cc1	inactive	inactive	inactive	inactive	inactive	inactive	inactive	–	–	–	–	–	–	–	–	inactive	–	–	–	–
Cc1cccc(C)c1OCC(C)N (stereo unspecified)	–	inactive	inactive	inactive	inactive	inactive	inactive	–	–	–	–	–	–	–	–	inactive	–	–	–	–
O=c1cc(-c2ccc(O)cc2)oc2cc(O)cc(O)c12	inactive	inactive	inactive	inactive	–	inactive	inactive	–	–	–	–	–	–	–	–	inactive	inactive	44.7 µM (active)	–	–
CC1=C(/C=C/C(C)=C/C=C/C(C)=C/C(=O)Nc2ccc(O)cc2)C(C)(C)CCC1	inactive	inactive	inactive	inactive	inactive	inactive	31.6 µM (active)	inactive	–	–	–	–	–	–	–	31.6 µM (active)	–	–	15.8 µM [inconclusive] (active)	–
CC(=O)c1ccc(S(=O)(=O)NC(=O)NC2CCCCC2)cc1	inactive	inactive	inactive	inactive	inactive	inactive	inactive	inactive	-0.897% (inactive) and 2.97% (inactive)	inactive	inactive	9.83% (inactive) and -7.15% (inactive)	3.83% and 9.27%	inactive	inactive	inactive	–	inactive	inactive	inactive
CC(C)(C)c1ccc(C(O)CCCN2CCC(C(O)(c3ccccc3)c3ccccc3)CC2)cc1 (stereo unspecified)	inactive	inactive	inactive	inactive	inactive	–	–	–	–	–	–	–	–	–	–	–	–	–	–	–
CCCCC1C(=O)N(c2ccccc2)N(c2ccccc2)C1=O	inactive	inactive	inactive	inactive	inactive	inactive	inactive	inactive	–	–	inactive	-0.201% (inactive) and -2.53% (inactive)	–	–	–	inactive	–	inactive	inactive	inactive
